# Source: PubChem BioAssay (NCATS)
# Results filed as inconclusive are left out. Entries that show only a call come without a potency. Active and inactive are the calls of the source. Calls come from the whole dose curve; as a rule, active = well fitted curve in the direction sought with a large enough effect; inconclusive = small, poorly fitted or top-dose-only effect, or another doubt; inactive = no such curve, though single readings can be large; an effect the other way counts as inactive or inconclusive.
# What was measured:
# [1] = Primary qHTS for inhibitors of nuclear receptor binding SET domain protein 2 (NSD2) in an isogenic RCH-ACV NSD2 p.E1099K mutant (9B) (AID 1645876)
# [2] = Primary qHTS for inhibitors of nuclear receptor binding SET domain protein 2 (NSD2) in an RCH-ACV wild type WT cells (2C) (AID 1645877)
# Note: nearly all actives have a fitted effect of over 70% in size.
compound,measurement,setting,value
CC1(C)CC2C(O)C3=C(CC(C)(O)C2C1)C(=O)OC3O (configuration not stated),Potency,[1],inactive
same,Potency,[2],inactive
OCCc1ccc(O[C@@H]2O[C@H](CO)[C@@H](O)[C@H](O)[C@H]2O)c(O)c1,Potency,[1],inactive
same,Potency,[2],inactive
CCOC(=O)[C@H](CCc1ccccc1)N[C@@H](C)C(=O)N1C2CCCCC2C[C@H]1C(=O)O (some centres not stated),Potency,[1],inactive
same,Potency,[2],inactive
CC(=C/C(=O)O)/C=C/[C@]1(O)[C@@]2(C)CO[C@]1(C)C[C@H](O[C@@H]1O[C@H](CO)[C@@H](O)[C@H](O)[C@H]1O)C2,Potency,[1],inactive
same,Potency,[2],inactive
C/C=C(\C)C(=O)OC[C@H]1O[C@H](O[C@H]2O[C@H](CO)[C@@H](OC(=O)/C(C)=C/C)[C@H](O)[C@H]2O[C@@H]2O[C@H](CO)[C@@H](O)[C@H](O)[C@H]2O)[C@H](O[C@@H]2O[C@H](CO)[C@@H](O)[C@H](O)[C@H]2O)[C@@H](O)[C@@H]1O,outcome,[1],inactive [at 9.23 µM]
same,outcome,[2],inactive [at 9.23 µM]
CO[C@H]1C=C2C(CC[C@H](O[C@@H]3O[C@H](CO)[C@@H](O)[C@@H](O)[C@H]3O)C2(C)C)[C@]2(C)CC[C@]3(C)C([C@H](C)C(O)C(C=C(C)C)O[C@@H]4O[C@H](CO)[C@@H](O)[C@@H](O)[C@H]4O)CC[C@@]3(C)C12 (some centres not stated),outcome,[1],inactive [at 9.23 µM]
same,outcome,[2],inactive [at 9.23 µM]
CC1(C)CCCC2(C)C1C(O)C=C(CO)C2(O)C(=O)O (configuration not stated),Potency,[1],inactive
same,Potency,[2],inactive
CC1CCC2(C)C(CC(O)C(O)C23CO3)C1(C)CCC1=CC(O)OC1=O (configuration not stated),Potency,[1],inactive
same,Potency,[2],inactive
C=C1[C@H]2CC[C@]3(O)[C@@](CC[C@@H]4[C@](C)(C(=O)O)CCC[C@]43C)(C2)[C@H]1OC(=O)/C(C)=C\C,Potency,[1],inactive
same,Potency,[2],inactive
C=C1CC23CCC4[C@@](C)(CCC[C@@]4(C)C(=O)O)C2CCC1C3 (some centres not stated),Potency,[1],inactive
same,Potency,[2],inactive
CC[C@H](/C=C/[C@@H](C)[C@H]1CC[C@H]2[C@@H]3CC=C4C[C@@H](O)CC[C@]4(C)[C@H]3CC[C@]12C)C(C)C,outcome,[1],inactive [at 4.96 µM]
same,outcome,[2],inactive [at 4.96 µM]
OC[C@H]1O[C@@H](OC(CCCCc2ccc(O)cc2)CCc2ccc(O)cc2)[C@H](O[C@@H]2OC[C@](O)(CO)[C@H]2O)[C@@H](O)[C@@H]1O (some centres not stated),Potency,[1],inactive
same,Potency,[2],inactive
C[C@@H]1C[C@H](O[C@@H]2O[C@H](CO[C@@H]3OC[C@](O)(CO)[C@H]3O)[C@@H](O)[C@H](O)[C@H]2O)CC(C)(C)[C@H]1/C=C/[C@@H](C)O,Potency,[1],inactive
same,Potency,[2],inactive
COc1cc(/C=C/C(=O)OC(C)(C)C(OC2OC(CO)C(O)C(O)C2O)C(=O)OCc2ccc(OC3OC(CO)C(O)C(O)C3O)cc2)ccc1O (configuration not stated),Potency,[1],inactive
same,Potency,[2],inactive
CCCCCCc1cccc(NC(=O)[C@H](N)CCP(=O)(O)O)c1,outcome,[1],inactive [at 9.23 µM]
same,outcome,[2],inactive [at 9.23 µM]
C=C(C)C1CC2(CO)C(=CC1=O)CCC(O)C2C (configuration not stated),Potency,[1],inactive
same,Potency,[2],inactive
Cc1cc(O)cc(Oc2cc(C)c(C(=O)O)c(O)c2)c1,Potency,[1],inactive
same,Potency,[2],inactive
C=C1CCC2(OC1)OC1CC3C4CC=C5CC(O)CC(O[C@@H]6OC[C@@H](O)[C@H](O)[C@H]6O)C5(C)C4CCC3(C)C1(O)C2C (some centres not stated),Potency,[1],inactive
same,Potency,[2],inactive
O=C(O)C[C@H]1CCC(=O)[C@@H]1C/C=C\CCOC1OC(CO)C(O)C(O)C1O (some centres not stated),Potency,[1],inactive
same,Potency,[2],inactive
CC1CCC2C(C)(C)CC(C)(CO)C2(O)C1C(=O)O (configuration not stated),Potency,[1],inactive
same,Potency,[2],inactive
C=C1CC[C@H]2[C@@H](/C=C(\C)C(=O)[C@@]3(OC(C)=O)C[C@H](C)[C@H](OC(C)=O)[C@@H]3[C@H]1OC(C)=O)C2(C)C,Potency,[1],inactive
same,Potency,[2],inactive
COc1cc(CCc2ccccc2)c(C(=O)O)c2c1CC(C(C)(C)O)O2 (configuration not stated),Potency,[1],inactive
same,Potency,[2],inactive
O=C1NC(Cc2ccc(O)cc2)C(=O)N2CCCC12 (configuration not stated),Potency,[1],inactive
same,Potency,[2],inactive
CC(C)C1(O[C@@H]2O[C@H](CO)[C@@H](O)[C@H](O)[C@H]2O)CC=C(CO)CC1 (some centres not stated),Potency,[1],inactive
same,Potency,[2],inactive
COC(=O)[C@@]1(C)CC[C@]2(C(=O)O[C@@H]3O[C@H](CO)[C@@H](O)[C@H](O)[C@H]3O)CC[C@]3(C)C(=CCC4[C@@]5(C)CC[C@H](O[C@@H]6O[C@H](C(=O)O)[C@@H](O)[C@H](O)[C@H]6O)C(C)(C)C5CC[C@]43C)[C@@H]2C1 (some centres not stated),"activity change, negative = viability loss",[1],-18.6% [at 9.23 µM] (inactive)
same,"activity change, negative = cell killing",[2],-26.4% [at 9.23 µM] (inactive)
CCNC(=O)CCC/C=C\C[C@@H]1[C@@H](/C=C/C(O)CCc2ccccc2)[C@@H](O)C[C@@H]1O (some centres not stated),Potency,[1],inactive
same,Potency,[2],inactive
